Structures are written as SMILES. The panel holds about 83,000 compounds, 20% with a hit somewhere; the sample as a whole holds those more often.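 In brief: 96-well plates, 48 h treatment, single concentration, percent growth endpoint.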 Values without a mark were called inactive. The source made the active and inactive calls. Rule for the calls: active = growth percent below 10; inactive = the rest.

Holding throughout (experiment): NCI-60 one-dose screen, 48 h (100 = growth as untreated, 0 = no growth, -100 = all killed)
One assay relates to NCI-H23 lung. The conditions noted are these: 10 µM unless noted.
Another assay relates to NCI-H226 lung. The conditions noted are these: 10 µM unless noted.
The next assay deals with NCI-H322M lung. The conditions noted are these: 10 µM unless noted.
In a further assay the test system is HOP-62 NSCLC. The conditions noted are these: 10 µM unless noted.
For the next assay, the system named is NCI-H460 lung. The conditions noted are these: 10 µM unless noted.
The next assay concerns HOP-92 NSCLC. The conditions noted are these: 10 µM unless noted.
The subject of another assay is NCI-H522 lung. The conditions noted are these: 10 µM unless noted.
The test system of another assay is A549/ATCC NSCLC. The conditions noted are these: 10 µM unless noted.
Another assay relates to 786-0 renal. The conditions noted are these: 10 µM unless noted.
For a further assay, the system named is COLO 205 colon. The conditions noted are these: 10 µM unless noted.
A further assay has as its system DU-145 prostate. The conditions noted are these: 10 µM unless noted.
A further assay deals with K-562 leukemia. The conditions noted are these: 10 µM unless noted.
The next assay deals with MALME-3M melanoma. The conditions noted are these: 10 µM unless noted.
For another assay, the system named is MDA-MB-231 breast. The conditions noted are these: 10 µM unless noted.
Another assay relates to RXF 393 renal. The conditions noted are these: 10 µM unless noted.
A further assay relates to SF-268 CNS. The conditions noted are these: 10 µM unless noted.
The next assay concerns SF-295 CNS. The conditions noted are these: 10 µM unless noted.
A further assay has as its system SF-539 CNS. The conditions noted are these: 10 µM unless noted.
In the next assay the test system is UACC-257 melanoma. The conditions noted are these: 10 µM.
A further assay has as its system M14 melanoma. The conditions noted are these: 10 µM unless noted.

`CC1(COc2ccc3ncc(C#Cc4cncc(C(=O)Nc5cc(C(C)(C)C)on5)c4)n3n2)COC1`: the growth was 28.7% in the assay on NCI-H23 lung; 18.8% in the assay on NCI-H226 lung; 60.4% in the assay on NCI-H322M lung; 29.1% with HOP-62 NSCLC; 23.3% with NCI-H460 lung; -22.6% (active) in the assay on HOP-92 NSCLC. Further, the growth was 56.9% with NCI-H522 lung; 47.2% in the assay on A549/ATCC NSCLC; 52.3% with 786-0 renal; 61.9% in the assay on COLO 205 colon; 53.5% in the assay on DU-145 prostate; 16.2% with K-562 leukemia. Moreover, the growth in the assay with MALME-3M melanoma is 30.2%; in the assay with MDA-MB-231 breast it was 30.7%; with RXF 393 renal it was -2.4% (active); in the assay on SF-268 CNS, 53.9%; in the assay on SF-295 CNS it was 22.6%; in the assay with SF-539 CNS it was 20.2%. The growth in the assay on UACC-257 melanoma was 79.9%; in the assay with M14 melanoma, 28.7%.

With `CC(=O)c1sc(Nc2cccc(Nc3nc(C)c(C)s3)c2)nc1C`, the growth in the assay with NCI-H23 lung was 63.2%; in the assay on NCI-H226 lung, 65.4%; in the assay on NCI-H322M lung, 61.7%; in the assay with HOP-62 NSCLC, 77.8%; in the assay with NCI-H460 lung, 45.6%; in the assay with HOP-92 NSCLC, 63.6%. Besides, the growth in the assay with NCI-H522 lung was 46.2%; with A549/ATCC NSCLC, 65.8%; with 786-0 renal, 55.7%; with COLO 205 colon, 77.7%; with DU-145 prostate, 45.4%; with K-562 leukemia, 40.9%. Moreover, the growth in the assay with MALME-3M melanoma was 69.8%; in the assay on MDA-MB-231 breast, 80.7%; in the assay with RXF 393 renal, 47%; in the assay with SF-268 CNS, 71.1%; in the assay with SF-295 CNS, 86.5%; in the assay with SF-539 CNS, 72.2%. In addition, the growth with UACC-257 melanoma is 88.7%; with M14 melanoma, 51.3%.

With `CC[C@]12C=CCN3CC[C@]4(C(=C(C(=O)OC)C1)Nc1cc5c(cc14)[C@@H]1[C@H](O5)[C@@H](O)[C@@]4(CC)CC(C(=O)OC)=C5Nc6cc(OC)ccc6[C@@]56CCN1[C@@H]46)[C@@H]32`, the growth in the assay with NCI-H23 lung is -44.5% (active); with NCI-H226 lung, -1.39% (active); in the assay with NCI-H322M lung it was 15%; in the assay on HOP-62 NSCLC it was 24.1%; in the assay with NCI-H460 lung it was 5.78% (active); in the assay on HOP-92 NSCLC it was 37.1%. For the same compound, the growth in the assay with NCI-H522 lung is -11.8% (active); with A549/ATCC NSCLC, 20%; with 786-0 renal, -9.86% (active); in the assay with COLO 205 colon, -29.2% (active); with DU-145 prostate it was 22.6%; with K-562 leukemia, 9.45% (active). For the same compound, the growth with MALME-3M melanoma was 25%; with MDA-MB-231 breast it was 20.4%; in the assay with RXF 393 renal, -39.2% (active); in the assay with SF-268 CNS it was 14.9%; in the assay on SF-295 CNS, 15.4%; in the assay with SF-539 CNS, -4.82% (active). Moreover, the results for the growth in the assay with UACC-257 melanoma and in the assay on M14 melanoma were 29.5% and 9.29% (active), respectively.

As to `O=C1NC(=O)/C(=C/c2ccc(OCc3cc4ccccc4nc3Cl)cc2)S1`, the growth was 87.1% with NCI-H23 lung; 101% in the assay on NCI-H226 lung; 103% in the assay with NCI-H322M lung; 105% in the assay with HOP-62 NSCLC; 101% in the assay with NCI-H460 lung; 78.6% with HOP-92 NSCLC. Besides, the growth was 79.8% in the assay with NCI-H522 lung; 99.6% in the assay on A549/ATCC NSCLC; 93.7% in the assay with 786-0 renal; 122% with COLO 205 colon; 100% in the assay on DU-145 prostate; 75.2% with K-562 leukemia. Also, the growth in the assay on MALME-3M melanoma is 103%; in the assay with MDA-MB-231 breast it was 88.2%; in the assay on RXF 393 renal, 111%; with SF-268 CNS it was 110%; in the assay on SF-295 CNS, 96.4%; with SF-539 CNS it was 104%. In addition, the figures for the growth in the assay with UACC-257 melanoma and in the assay with M14 melanoma were 98% and 104%, respectively.

Take `COc1cc(/C=N/n2cnc3oc(-c4ccccc4)cc3c2=N)cc(CN2CCCC2)c1O`: the growth in the assay with NCI-H23 lung was 103%; in the assay on NCI-H226 lung, 90.5%; with NCI-H322M lung, 96.7%; in the assay with HOP-62 NSCLC, 85.5%; in the assay with NCI-H460 lung, -58.6% (active); in the assay with HOP-92 NSCLC it was 77.9%. For the same compound, the growth was 96.4% with NCI-H522 lung; 64.7% in the assay with A549/ATCC NSCLC; -81% (active) in the assay on 786-0 renal; 11.8% with COLO 205 colon; 7.65% (active) with DU-145 prostate; 0.0184% (active) in the assay with K-562 leukemia. Further, the growth with MALME-3M melanoma is -45% (active); in the assay on MDA-MB-231 breast, -70% (active); in the assay on RXF 393 renal, 15.7%; in the assay on SF-268 CNS, 88.6%; in the assay with SF-295 CNS, 90.5%; with SF-539 CNS, 93.5%. Further, the growth with UACC-257 melanoma is 109%; with M14 melanoma it was 14.1%.

As for `C=C(C)[C@@H]1CC[C@]2(C(=O)NCCCN(CCC#N)CCC#N)CC[C@]3(C)[C@H](CC[C@@H]4[C@@]5(C)CCC(=O)C(C)(C)[C@@H]5CC[C@]43C)[C@@H]12`, the growth was 93.6% with NCI-H23 lung; 94% with NCI-H226 lung; 103% in the assay with NCI-H322M lung; 97.9% in the assay on HOP-62 NSCLC; 101% with NCI-H460 lung; 102% in the assay on HOP-92 NSCLC. The growth in the assay with NCI-H522 lung is 91.6%; in the assay on A549/ATCC NSCLC, 97.3%; in the assay on 786-0 renal, 101%; in the assay on COLO 205 colon, 109%; with DU-145 prostate it was 109%; with K-562 leukemia, 88.4%. Also, the growth is 102% with MALME-3M melanoma; 99.4% in the assay with MDA-MB-231 breast; 92.9% in the assay with RXF 393 renal; 99.2% in the assay with SF-268 CNS; 97.1% in the assay with SF-295 CNS; 99.7% with SF-539 CNS. Moreover, the growth in the assay on UACC-257 melanoma was 105%; in the assay on M14 melanoma, 101%.

`CCC(=O)Nc1cc(Nc2cc(NC3CC3)n3ncc(C#N)c3n2)ccc1C`: the growth was 15.3% with NCI-H23 lung; 26.4% in the assay with NCI-H226 lung; 19.4% in the assay with NCI-H322M lung; 24.8% in the assay with HOP-62 NSCLC; 16.1% in the assay with NCI-H460 lung; 6.91% (active) with HOP-92 NSCLC. Moreover, the growth in the assay with NCI-H522 lung is 27%; in the assay on A549/ATCC NSCLC, 26.9%; with 786-0 renal, 42%; in the assay on COLO 205 colon, 30.4%; in the assay with DU-145 prostate it was 44.7%; with K-562 leukemia, 22.9%. The growth in the assay on MALME-3M melanoma was 30.8%; with MDA-MB-231 breast, 19.5%; in the assay with RXF 393 renal it was -8.35% (active); in the assay with SF-268 CNS, 35%; in the assay on SF-295 CNS, 21.7%; in the assay with SF-539 CNS it was 21.8%. Also, the growth in the assay on UACC-257 melanoma is 34.2%; with M14 melanoma it was 14.9%.

For the origin of these results see PubChem BioAssay (NCI).
